Laboratory results taken from PubChem BioAssay (NCI).
Values joined by “and” are separate entries in the source; they are usually repeats but may differ in a detail not shown here. Equal values may be shown once. The panel holds about 79,000 compounds, 15% with a hit somewhere; the sample as a whole holds those more often. Cut-off read from the data, not from the text of the source: active = growth inhibition above about 70%; inactive = the rest.

Columns and labels:
[1] = NCI Yeast Anticancer Drug Screen. Data for the rad50 strain (AID 155);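 note: 0% = growth of vehicle-only cultures of the same strain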; conditions: S. cerevisiae rad50 strain growth inhibition, hits give high values; at 50.0 µM unless noted
Procedure, shortened: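 Inhibition values express reduced yeast growth in compound-treated cultures relative to vehicle-treated controls.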

[2] = NCI Yeast Anticancer Drug Screen. Data for the mec2-1 strain (AID 157); conditions: S. cerevisiae mec2-1 strain, hits give high values; at 50.0 µM unless noted
Procedure, shortened: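 Readout is yeast growth inhibition, normalised to vehicle-treated controls, in the mec2-1 strain exposed to compound.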

[3] = NCI Yeast Anticancer Drug Screen. Data for the sgs1 mgt1 strain (AID 161);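 note: 0% = growth of cultures given vehicle only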; conditions: S. cerevisiae sgs1 mgt1 strain, hits give high values; at 50.0 µM unless noted
Procedure, shortened: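 Growth of a repair-deficient yeast mutant was monitored after compound treatment and expressed as inhibition relative to vehicle-treated cultures.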

[4] = NCI Yeast Anticancer Drug Screen. Data for the cln2 rad14 strain (AID 165);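 note: 0% = growth equal to vehicle treated cultures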; conditions: S. cerevisiae cln2 rad14 strain, hits give high values; at 50.0 µM unless noted
Procedure, shortened: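 Relative to vehicle controls, growth inhibition of compound-treated cln2 rad14 yeast was recorded.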

[5] = NCI Yeast Anticancer Drug Screen. Data for the bub3 strain (AID 167); conditions: S. cerevisiae bub3 mutant strain, hits give high values; at 50.0 µM unless noted
Procedure, shortened: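 Steps: expose the mutant yeast strain to compound; grow alongside vehicle-treated cultures; measure growth; express inhibition against the vehicle cultures.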

[6] = NCI Yeast Anticancer Drug Screen. Data for the mlh1 rad18 strain (AID 175); conditions: S. cerevisiae mlh1 rad18 strain growth inhibition, hits give high values; at 50.0 µM unless noted
Procedure, shortened: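 Test agents were incubated with a yeast strain of defined genotype (DNA damage repair defect). Inhibition of growth was derived by comparison with vehicle-exposed cultures.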

Measured: growth inhibition

CS(=O)(=O)c1cccc(C(=O)O)c1
inactive: [1] 12.4% | [2] 7.65% | [3] 4.05% | [4] -16.1% | [5] 1.35% | [6] -18%

CCCCCCCCCCCCCCCCCCCCCCCCC(=O)O
inactive: [1] -18.6% | [2] -22.6% | [3] -11.4% | [4] 4.15% | [5] -33.5% | [6] -25.5%

CN(C)c1ccc(N)c(N)c1
inactive: [1] -13.5% | [2] -34.8% | [3] -4.45% | [4] 12.1% | [5] 5.95% | [6] -12.9%

COC1OC(CO)C(O)C(Nc2ccc([N+](=O)[O-])cc2[N+](=O)[O-])C1O (configuration not stated)
inactive: [1] 7.2% | [2] 1.05% | [3] 19.1% | [4] -53.6% | [5] -10.8% | [6] 1.1%

CCOC(=N)n1c(=O)n(C2=NCCN2)c2ccccc21
inactive: [1] 0.45% | [2] 0.35% | [3] -48.5% | [4] 1.95% | [5] 22.2% | [6] -43.8%

C/C(=C\CNc1ncnc2c1ncn2CCC#N)CO
inactive: [1] -17% | [2] 13.2% | [3] -33.2% | [4] 1.5% | [5] 14.8% | [6] -15.9%

CCCn1c(C)nc2c([N+](=O)[O-])cc(C)cc21
inactive: [1] -4.2% | [2] -14.8% | [3] -12.9% | [4] -34.2% | [5] 13.4% | [6] -4.8%

CC1C(c2ccccc2)OCCN1C(=S)Nc1ccccc1 (configuration not stated)
inactive: [1] 34.9% | [2] 34.2% | [3] 45.6% | [4] -16.6% | [5] 35.2% | [6] 25.4%

CN(C)C(=O)Sc1ccc(C(C)(C)C)cc1
inactive: [1] 8.3% | [2] -8.1% | [3] -15.7% | [4] -41.5% | [5] -1.65% | [6] -28.2%

Cn1c2c(c(=O)c3cc(O)ccc31)CC(O)C(C)(C)O2 (configuration not stated)
inactive: [1] -8.9% | [2] -10.8% | [3] -11.7% | [4] -11% | [5] 8.8% | [6] -2.7%

N#CC(C(=O)NN)C1CCCCC1 (configuration not stated)
inactive: [1] -0.85% | [2] -22% | [3] -2.95% | [4] -0.1% | [5] -33.8% | [6] -11.7%

CC(=O)NCC(C)NC(C)=O (configuration not stated)
inactive: [1] -16.6% and -6.55% | [2] -37.4% and -15.4% | [3] -34.2% and -27.1% | [4] -6.75% and 7.7% | [5] -14.8% and -2.45% | [6] -15.2% and 8.1%

COc1ccc(C2c3c(ccc4ccccc34)Oc3ccc4ccccc4c32)cc1
inactive: [1] -8.05% | [2] -23.6% | [3] 7.5% | [4] 6.85% | [5] 2.85% | [6] -8.45%

CCCCC/C([O-])=C1/C(=O)N(c2ccccc2)N=C1C.CCCCC/C([O-])=C1/C(=O)N(c2ccccc2)N=C1C.[Cu+2]
inactive: [1] 2.1% | [2] 0.75% | [3] -13.7% | [4] -6.1% | [5] -2.75% | [6] 7.75%

CCCC(=O)Nc1ccc(C2=NNC(=O)C3CC23)cc1 (configuration not stated)
inactive: [1] 31.2% | [2] 26.6% | [3] 33.5% | [4] -20% | [5] 27.9% | [6] 36.5%

c1nc2nc(N3CCOCC3)nc(N3CCOCC3)c2[nH]1
inactive: [1] 11.8% | [2] -0.8% | [3] 23.9% | [4] 8.45% | [5] -17.9% | [6] 8.7%

CCCCOC(=O)NC(=O)c1cn(CCCOC(=O)NCCCCCCNC(=O)OCCCn2cc(C(=O)NC(=O)OCCCC)c(=O)[nH]c2=O)c(=O)[nH]c1=O
inactive: [1] -1.1% | [2] 2.75% | [3] -4.2% | [4] 24.6% | [5] -6.35% | [6] -33.1%

CCN(CC)C(=O)N(O)C1CCCCC1
inactive: [1] -35.4% | [2] 2.2% | [3] -14.9% | [4] 8.05% | [5] 4.75% | [6] -7.2%

COC(=O)c1ccc(COC(=O)N2C=CCC2C(=O)O)cc1 (configuration not stated)
inactive: [1] 20.2% | [2] -19.6% | [3] 13.4% | [4] 11.7% | [5] 4% | [6] 1.15%

C[N+]12CCCCC1C(CN1C(=O)c3ccccc3C1=O)CCC2 (configuration not stated)
inactive: [1] 0.65% | [2] -6.05% | [3] 35.7% | [4] 10.9% | [5] 28.8% | [6] -40%

COc1ccc2c3c([nH]c2c1N)C(C)NCC3 (configuration not stated)
inactive: [1] -11.4% | [2] -18.9% | [3] 4.2% | [4] 13.3% | [5] -18.3% | [6] 0.4%

CCOP(=O)(OCC)/C(=C/n1c(=S)[nH]c2ccccc21)C(=O)OC
inactive: [1] -29.8% | [2] -55.1% | [3] -10% | [4] 0.9% | [5] -0.8% | [6] -22.2%

CCOC(=O)CC(=O)Cc1ccccc1
inactive: [1] -23.3% | [2] -16.6% | [3] -6.25% | [4] -43.8% | [5] -13.2% | [6] -19.1%

O=C(CCS(=O)(=O)CCC(=O)c1ccccc1)c1ccccc1
inactive: [1] -12.3% | [2] 11.8% | [3] 2.25% | [4] -6.35% | [5] -4.4% | [6] 3.1%

CC(=O)N1C(Nc2cnc3ccccc3c2)CCN1c1ccccc1 (configuration not stated)
inactive: [1] -31.4% | [2] -48.6% | [3] -13.8% | [4] 0.4% | [5] 1.25% | [6] -14%

O=S1(=O)OCCOS(=O)(=O)C1C1c2ccccc2-c2ccccc21
inactive: [1] 13.4% | [2] 2.95% | [3] 18.7% | [4] 7.6% | [5] -1.25% | [6] -32.3%

CN1CCC/C1=N\C(=Nc1ccccc1)N1CCCC1
inactive: [1] 7.95% | [2] -1.8% | [3] -6.05% | [4] 12.5% | [5] -4.35% | [6] -9.15%

CCCCCCC(CCN(C)C)(C(C)=O)c1ccccc1 (configuration not stated)
inactive: [1] -3.3% | [2] 3.7% | [3] 1.05% | [4] -3.5% | [5] 6.85% | [6] 11.1%

Cc1cc(=O)n2nc(CCl)sc2n1
inactive: [1] 9.65% | [2] 10.2% | [3] 6.15% | [4] -8% | [5] 11.3% | [6] 10.1%

O=C1OC2C(O)C(CO)OC2n2c1cc(=O)[nH]c2=O (configuration not stated)
inactive: [1] 2.55% | [2] 13.9% | [3] 9.4% | [4] -4.15% | [5] 3.5% | [6] -5.35%

O=c1cc2ccccc2nn1-c1ccccc1Cl
inactive: [1] 26.1% | [2] 6.4% | [3] 37.6% | [4] 36.5% | [5] 25.3% | [6] 34.5%

CCc1c(C)[nH]c2ccc([N+](=O)[O-])cc12
inactive: [1] 18.2% | [2] 3.25% | [3] 6.7% | [4] 19.9% | [5] 23.2% | [6] 26.4%

Cc1nc(-c2cccnc2)sc1C(=O)CC(=O)C(=O)Nc1cccc(NC(=O)C(=O)CC(=O)c2sc(-c3cccnc3)nc2C)n1
inactive: [1] 20.2% | [2] -0.75% | [3] -21.6% | [4] 0.1% | [5] -12.9% | [6] 6.85%

CC(=O)OC(C(=O)NNC(=O)OC(C)(C)C)c1ccccc1 (configuration not stated)
inactive: [1] -35.6% | [2] -49.4% | [3] -38% | [4] -19.4% | [5] -13.4% | [6] -29.2%

Cc1ccc(O)c(C=NCCN=Cc2cc(C)ccc2O)c1.[Zn]
inactive: [1] -14.4% | [2] 8.6% | [3] 0.05% | [4] -13% | [5] -43.1% | [6] -32.4%

CCC[N+](C)(C)CCC#N
inactive: [1] -4.55% | [2] 10.9% | [3] 4.2% | [4] -14% | [5] 17.1% | [6] 5.25%

CCN(CC)C(=S)Oc1ccc(OC(=S)N(CC)CC)cc1
inactive: [1] 30.6% | [2] 7.1% | [3] -0.95% | [4] -6.75% | [5] -2.85% | [6] -7.35%
